Laboratory results as given in PubChem BioAssay (Tox21).
Active and inactive are the calls of the source. Unless noted, calls follow the shape of the dose curve; as a rule, active = well fitted curve in the direction sought with a large enough effect in the repeat runs; inconclusive = weak or mixed curves; inactive = no such curve, though single readings can be large; an effect the other way counts as inactive or inconclusive. Positions of bridges follow the written chain, without caps; N, C: chain ends. Non-standard residues stand in square brackets, D forms with d. Residues, ends and D or L forms follow the SMILES beside them. ξ: configuration not given here. *: point of attachment. d(aThr) = C[C@@H](O)[C@@H](N)C(=O)O; ξThr(3R) = C[C@@H](O)C(N)C(=O)O; X3 = CC[C@@H](C)CCCCC(=O)*; dDab = NCC[C@@H](N)C(=O)O

Legend:
[1] = qHTS assay to identify small molecule antagonists of the glucocorticoid receptor (GR) signaling pathway - cell viability counter screen (AID 720693); also: nearly all actives have a fitted effect of over 55% in size
[2] = qHTS assay for identifying genotoxic compounds that show differential cytotoxicity against isogenic chicken DT40 cell lines with known DNA damage response pathways - wild type cell line (AID 743012); also: nearly all actives have a fitted effect of over 60% in size; also: potency is read from the fitted curve at half-maximal effect
How it was run: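 Endpoint: CellTiter-Glo luminescence, 30 min RT. Cells: wild type DT40, 300/well. Exposure: compounds in DMSO, 40 h, 37 C/5% CO2, after ~0.5 h pre-incubation.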

[3] = qHTS assay for identifying genotoxic compounds that show differential cytotoxicity against isogenic chicken DT40 cell lines with known DNA damage response pathways - Rev3 mutant cell line (AID 743014); also: nearly all actives have a fitted effect of over 55% in size
[4] = qHTS assay to identify small molecule antagonists of the androgen receptor (AR) signaling pathway - cell viability counter screen (AID 743033; also: nearly all actives have a fitted effect of over 45% in size)
[5] = qHTS assay to identify small molecule antagonists of the androgen receptor (AR) signaling pathway using the MDA cell line - cell viability counter screen (AID 743041; also: nearly all actives have a fitted effect of over 45% in size)
How it was run: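 Compound exposure lasted 16 h at 37C in MDA-kb2 AR-luc cells stimulated with R1881. Protease-based CellTiter-Fluor reagent was applied for the final 30 min and fluorescence measured.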

[6] = qHTS assay to identify small molecule antagonists of the thyroid receptor (TR) signaling pathway - cell viability counter screen (AID 743064); also: nearly all actives have a fitted effect of over 50% in size; also: potency is read from the fitted curve at half-maximal effect
How it was run: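 GH3.TRE-Luc cells, 4 h pre-plating; cpd + T3 1 nM final; 37 °C 23.5 h; CellTiter-Fluor 30 min; fluorescence read.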

[7] = qHTS assay to identify small molecule antagonists of the thyroid receptor (TR) signaling pathway (AID 743065); also: nearly all actives have a fitted effect of over 55% in size
How it was run: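 GH3.TRE-Luc rat pituitary cells (two TREs driving luciferase) were dosed with compound, then stimulated with 1 nM T3 (final) for 23.5 h at 37 C. ONE-Glo luminescence was the read-out, with CellTiter-Fluor fluorescence as the cytotoxicity counter-screen.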

[8] = system: thyroid hormone receptor (rat, GH3 cells); test: qHTS assay to identify small molecule agonists of the thyroid receptor (TR) signaling pathway (AID 743066; calls by dose curve)
[9] = qHTS assay to identify small molecule antagonists of the estrogen receptor alpha (ER-alpha) signaling pathway - cell viability counter screen (AID 743074; calls by dose curve; also: nearly all actives have a fitted effect of over 45% in size; also: potency is read from the fitted curve at half-maximal effect)
[10] = target: Estrogen receptor (Homo sapiens) (UniProt P03372); test: qHTS assay to identify small molecule agonists of the estrogen receptor alpha (ER-alpha) signaling pathway (AID 743075; calls by dose curve; also: potency is read from the fitted curve at half-maximal effect)
Sequence of Estrogen receptor (Homo sapiens) (P03372 whole entry, looked up): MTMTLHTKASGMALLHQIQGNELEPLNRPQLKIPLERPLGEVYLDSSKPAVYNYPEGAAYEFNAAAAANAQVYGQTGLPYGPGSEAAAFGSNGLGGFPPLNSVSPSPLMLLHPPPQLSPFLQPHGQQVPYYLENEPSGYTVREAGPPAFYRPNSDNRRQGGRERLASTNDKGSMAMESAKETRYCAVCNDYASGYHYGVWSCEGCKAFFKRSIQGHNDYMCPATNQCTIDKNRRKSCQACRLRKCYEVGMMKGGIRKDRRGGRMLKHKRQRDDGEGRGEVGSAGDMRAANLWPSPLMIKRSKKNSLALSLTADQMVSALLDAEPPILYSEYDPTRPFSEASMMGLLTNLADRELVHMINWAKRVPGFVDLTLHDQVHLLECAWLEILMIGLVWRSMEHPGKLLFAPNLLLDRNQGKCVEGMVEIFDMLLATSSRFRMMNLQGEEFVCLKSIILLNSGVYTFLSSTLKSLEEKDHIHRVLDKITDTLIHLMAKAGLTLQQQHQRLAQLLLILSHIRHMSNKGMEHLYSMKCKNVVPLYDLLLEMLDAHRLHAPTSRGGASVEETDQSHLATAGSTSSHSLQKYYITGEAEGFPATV

[11] = target: Estrogen receptor (Homo sapiens) (UniProt P03372); test: qHTS assay to identify small molecule agonists of the estrogen receptor alpha (ER-alpha) signaling pathway using the BG1 cell line (AID 743079); settings: BG1Luc4E2 cells, ERE-luciferase agonist, 22 h; activation: at 70.3 µM (top of the series); also: nearly all actives have a fitted effect of over 20% in size
[12] = qHTS assay to identify small molecule antagonists of the estrogen receptor alpha (ER-alpha) signaling pathway using the BG1 cell line (AID 743080; calls by dose curve;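 also: BG1 cells stimulated with 17beta-estradiol alongside compound; nearly all actives have a fitted effect of over 25% in size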)
How it was run: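 Seeding, 24 h rest, compound transfer from DMSO, 17beta-estradiol addition, 21.5 h incubation, CellTiter-Fluor (30 min, 37 C), then ONE-Glo (30 min, room temperature): this sequence was run on BG1-Luc-4E2 reporter cells.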

[13] = qHTS assay to identify small molecule antagonists of the estrogen receptor alpha (ER-alpha) signaling pathway using the BG1 cell line - cell viability counter screen (AID 743081);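 also: compound given together with 17beta-estradiol as the ER stimulus; nearly all actives have a fitted effect of over 45% in size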; also: potency is read from the fitted curve at half-maximal effect
Aromatase (Homo sapiens) = Aromatase (Homo sapiens) (UniProt P11511); test: qHTS assay to identify aromatase inhibitors (AID 743083); also: nearly all actives have a fitted effect of over 55% in size
Sequence of Aromatase (Homo sapiens) (P11511 whole entry, looked up): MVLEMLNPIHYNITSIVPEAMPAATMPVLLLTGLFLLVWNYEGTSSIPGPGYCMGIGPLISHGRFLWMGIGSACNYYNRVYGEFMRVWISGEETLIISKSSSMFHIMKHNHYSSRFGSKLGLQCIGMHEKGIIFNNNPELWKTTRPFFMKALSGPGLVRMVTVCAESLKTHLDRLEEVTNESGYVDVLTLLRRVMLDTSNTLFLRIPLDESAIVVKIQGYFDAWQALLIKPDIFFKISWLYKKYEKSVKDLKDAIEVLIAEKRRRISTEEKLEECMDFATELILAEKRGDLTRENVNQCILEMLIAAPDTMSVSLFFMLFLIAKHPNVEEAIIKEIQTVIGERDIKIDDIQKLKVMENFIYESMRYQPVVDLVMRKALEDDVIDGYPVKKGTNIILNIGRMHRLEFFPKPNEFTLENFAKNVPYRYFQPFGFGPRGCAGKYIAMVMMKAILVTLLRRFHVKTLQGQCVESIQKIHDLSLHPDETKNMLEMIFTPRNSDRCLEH

[14] = qHTS assay for identifying genotoxic compounds that show differential cytotoxicity against isogenic chicken DT40 cell lines with known DNA damage response pathways - Rad54/Ku70 mutant cell line (AID 743015); also: nearly all actives have a fitted effect of over 60% in size; also: potency is read from the fitted curve at half-maximal effect
[15] = target: Estrogen receptor (Homo sapiens) (UniProt P03372); test: qHTS assay to identify small molecule antagonists of the estrogen receptor alpha (ER-alpha) signaling pathway (AID 743069; active = well fitted curve in the direction sought with a large enough effect in the signal ratio in the repeat runs, not every such curve was filed as active; inconclusive = weak or mixed curves, or effect the other way; inactive = no such curve, though single readings can be large or run the other way; the % refers to the signal ratio)
How it was run: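 In this cell-based reporter format, GripTite HEK293 cells harbouring ER-alpha-UAS-bla were grown overnight with 2% charcoal-stripped FBS, dosed with DMSO-dissolved compounds, then challenged with 17beta-estradiol. After 18 hr at 37C, beta-lactamase activity was detected by FRET fluorescence.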

[16] = target: Androgen receptor (Homo sapiens) (UniProt P10275); test: qHTS assay to identify small molecule agonists of the androgen receptor (AR) signaling pathway using the MDA cell line (AID 743040; also: nearly all actives have a fitted effect of over 20% in size)
Sequence of Androgen receptor (Homo sapiens) (P10275 whole entry, looked up): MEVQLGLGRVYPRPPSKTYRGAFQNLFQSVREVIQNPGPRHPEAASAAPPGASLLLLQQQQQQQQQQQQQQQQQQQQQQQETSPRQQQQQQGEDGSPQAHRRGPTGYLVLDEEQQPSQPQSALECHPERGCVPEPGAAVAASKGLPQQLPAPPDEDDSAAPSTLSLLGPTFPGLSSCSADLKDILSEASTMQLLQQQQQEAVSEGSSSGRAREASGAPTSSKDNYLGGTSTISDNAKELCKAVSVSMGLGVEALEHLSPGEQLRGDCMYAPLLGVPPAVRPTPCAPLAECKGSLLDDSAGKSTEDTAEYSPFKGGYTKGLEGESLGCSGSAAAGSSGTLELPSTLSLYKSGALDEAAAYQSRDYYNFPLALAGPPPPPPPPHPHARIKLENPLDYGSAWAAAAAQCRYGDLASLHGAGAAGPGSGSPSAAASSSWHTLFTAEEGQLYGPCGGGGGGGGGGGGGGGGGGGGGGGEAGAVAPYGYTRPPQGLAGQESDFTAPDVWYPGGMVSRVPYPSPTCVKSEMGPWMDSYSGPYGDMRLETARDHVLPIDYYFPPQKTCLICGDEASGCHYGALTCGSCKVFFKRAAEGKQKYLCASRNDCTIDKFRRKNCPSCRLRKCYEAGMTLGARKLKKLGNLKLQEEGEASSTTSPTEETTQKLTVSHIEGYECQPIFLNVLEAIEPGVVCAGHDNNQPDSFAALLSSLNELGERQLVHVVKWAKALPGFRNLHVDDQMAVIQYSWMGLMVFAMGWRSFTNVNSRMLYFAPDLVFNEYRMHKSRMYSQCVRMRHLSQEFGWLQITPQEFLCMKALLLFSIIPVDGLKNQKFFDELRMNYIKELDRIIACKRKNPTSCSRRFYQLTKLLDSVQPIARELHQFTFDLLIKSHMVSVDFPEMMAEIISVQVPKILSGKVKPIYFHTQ
How it was run: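 Testing was done with the MDA-kb2 AR-luc line, a human breast carcinoma stably transfected with MMTV-luciferase containing AR and GR response elements. Cells were exposed 16 h at 37C before ONE-Glo luminescence detection.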

[17] = target: Androgen receptor (Homo sapiens) (UniProt P10275); test: qHTS assay to identify small molecule antagonists of the androgen receptor (AR) signaling pathway using the MDA cell line (AID 743042; also: nearly all actives have a fitted effect of over 55% in size)
How it was run: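 MDA-kb2 breast carcinoma cells carrying MMTV-luciferase (AR/GR responsive) were co-treated with compounds and the agonist R1881 for 16 h at 37C. Inhibition read as ONE-Glo luminescence; CellTiter-Fluor fluorescence measured in parallel for cytotoxicity.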

Measured: Potency

CC(C)[C@H](N)C(=O)OCC(CO)OCn1cnc2c(=O)[nH]c(N)nc21 (stereo partly drawn)
not listed: [14] | [15] | [16] | [17]
inactive: all other assays above

CC(/C=C/C=C(\C)C(=O)O[C@@H]1O[C@H](CO[C@@H]2O[C@H](CO)[C@@H](O)[C@H](O)[C@H]2O)[C@@H](O)[C@H](O)[C@H]1O)=C\C=C\C=C(C)\C=C\C=C(/C)C(=O)O[C@@H]1O[C@H](CO[C@@H]2O[C@H](CO)[C@@H](O)[C@H](O)[C@H]2O)[C@@H](O)[C@H](O)[C@H]1O
inactive: [1] | [2] | [14] | [4] | [5] | [6] | [7] | [8] | [9] | [13]

CCOC(=O)C1=C[C@@H](OC(CC)CC)[C@H](NC(C)=O)[C@@H](N)C1
inactive: [1] | [2] | [14] | [4] | [5] | [7] | [8] | [9] | Aromatase (Homo sapiens)

CC1CC(OC(=O)C(O)c2ccccc2)CC(C)(C)C1 (stereo not drawn)
active: [2] 11.9 µM | [14] 21.1 µM
not listed: [3] | [6] | [7] | [16] | [17]
inactive: all other assays above

CC[C@@H](C)CCCCC(=O)N[C@H](CCN)C(=O)N[C@@H](C(=O)N[C@H](CCN)C(=O)N[C@@H]1CCNC(=O)C([C@@H](C)O)NC(=O)[C@@H](CCN)NC(=O)[C@@H](CCN)NC(=O)[C@@H](CC(C)C)NC(=O)[C@@H](Cc2ccccc2)NC(=O)[C@@H](CCN)NC1=O)[C@@H](C)O (stereo partly drawn) (X3-[dDab][d(aThr)][dDab][dDab][dDab][dF][dL][dDab][dDab][ξThr(3R)]; lactam 4-C)
inactive: [1] | [2] | [14] | [4] | [5] | [6] | [8] | [9] | [13] | Aromatase (Homo sapiens)

Cc1cc2nc3c(=O)[nH]c(=O)nc-3n(C[C@H](O)[C@H](O)[C@H](O)COP(=O)(O)OP(=O)(O)OC[C@H]3O[C@@H](n4cnc5c(N)ncnc54)[C@H](O)[C@@H]3O)c2cc1C
active: [9] 16.9 µM
not listed: [3] | [5] | [6] | [13] | [15]
inactive: all other assays above

CC(=O)O[C@H]1CC[C@@]2(C)C(=CC[C@H]3[C@@H]4CC[C@H](C(C)=O)[C@@]4(C)CC[C@@H]32)C1
active: [10] 16.9 µM [inconclusive]
not listed: [3] | [9] | [11] | [15] | [16] | [17]
inactive: all other assays above

COc1cc(NCCCC(C)N)c2ncccc2c1 (stereo not drawn)
active: [2] 29.8 µM | [14] 21.1 µM | [6] 15 µM | [13] 18.8 µM
not listed: [3] | [7] | [11] | [12] | Aromatase (Homo sapiens)
inactive: all other assays above

NCCC(=O)[N-][C@@H](Cc1cnc[nH]1)C(=O)O.[Zn]
not listed: [3] | [16] | [17]
inactive: all other assays above

COc1ccc(CC2c3cc(OC)c(OC)cc3CC[N+]2(C)CCC(=O)OCCCCCOC(=O)CC[N+]2(C)CCc3cc(OC)c(OC)cc3C2Cc2ccc(OC)c(OC)c2)cc1OC (stereo not drawn)
not listed: [3] | [10] | [11] | [12] | [15] | [16] | [17]
inactive: all other assays above

CN(C)CCOc1ccccc1Cc1ccccc1 (tested in a mixture with another compound)
active: [2] 26.6 µM | [14] 29.8 µM
inactive: [1] | [4] | [5] | [8] | [9] | [13] | Aromatase (Homo sapiens)

CN(CCO)CC(O)Cn1cnc2c1c(=O)n(C)c(=O)n2C (stereo not drawn) (tested in a mixture with another compound)
not listed: [3] | [10] | [11] | [12] | [15] | [16] | [17]
inactive: all other assays above

O=C(O)[C@H]1/C(=C/CO)O[C@@H]2CC(=O)N21
not listed: [3] | [16] | [17]
inactive: all other assays above

O=[N+]([O-])O[C@@H]1CO[C@H]2[C@@H]1OC[C@@H]2O
not listed: [3] | [6] | Aromatase (Homo sapiens) | [16] | [17]
inactive: all other assays above

O=C1c2ccccc2C(=O)C1c1ccc(Cl)cc1
not listed: [3] | [5] | [13]
inactive: all other assays above

CC[C@H](CC[C@@H](C)[C@H]1CC[C@H]2[C@@H]3CC=C4C[C@@H](O)CC[C@]4(C)[C@H]3CC[C@]12C)C(C)C
not listed: [3] | [16] | [17]
inactive: all other assays above
